# DUSP3 inh = blocks the human dual specificity phosphatase VHR1; inhibition, % at 20 µM; 50,000 tested, 0.7% active; recombinant VHR phosphatase, colorimetric substrate read-out; in the data active = inhibition above about 60%
# Target sequence (P51452 whole entry, looked up): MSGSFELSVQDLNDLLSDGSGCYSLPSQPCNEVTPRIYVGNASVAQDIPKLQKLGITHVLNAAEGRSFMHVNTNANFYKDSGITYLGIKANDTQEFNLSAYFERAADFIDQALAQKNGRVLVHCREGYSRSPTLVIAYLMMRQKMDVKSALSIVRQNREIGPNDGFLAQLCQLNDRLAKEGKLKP
# Starred values were filed as active, the others as inactive. Only a selection was taken, and hits are over-represented in it overall.
SMILES,DUSP3 inh
Cc1ccc(N(CC(=O)NC2CCCC2)S(=O)(=O)c2ccccc2)cc1,1
Cc1ccc(/C=C(\C#N)c2nc(-c3cccc([N+](=O)[O-])c3)cs2)o1,21
Cc1cc(=O)oc2cc(OCC(=O)c3ccc(Cl)cc3)c(Cl)cc12,5
COc1ccc(-c2csc(NC(=O)c3ccc(S(=O)(=O)N4CCCC4)cc3)n2)cc1C,-3
O=C(NCc1ccccc1)c1ccc(S(=O)(=O)c2ccccc2)cc1,1
CCOC(=O)c1c(-c2ccc(OC)c(OC)c2)csc1N,98*
Cc1ccc(/C(N)=N/OC(=O)COc2cccc(C)c2)cc1,-8
CCOc1cccc(C2CC(=O)Nc3c2cc(Br)c2ccccc32)c1 (centres undefined),-3
C=CCOc1ccc(-c2nc3sc4c(c3c(=O)[nH]2)CCCC4)cc1Br,21
CSc1ccc(C2NC(=O)CCC2[N+](=O)[O-])cc1 (centres undefined),100*
C=C(C)Cn1c(Cc2ccccc2)n[nH]c1=S,-60
Cc1ccc(N2C(=O)CC(=O)NC2=S)cc1,6
O=c1c2ccccc2nc(/C=C/c2c[nH]c3ccccc23)n1-c1cccc([N+](=O)[O-])c1,4
O=C(O/C(=C/c1nccn1Cc1ccccc1Cl)c1ccc(F)cc1)c1ccc(F)cc1,110*
COc1cc(NS(=O)(=O)c2cc(Cl)ccc2Cl)c(OC)cc1Cl,6
COc1ccc(C2=C/C(=C3\OC(=O)c4ccccc43)C(=O)O2)cc1,42
Cn1cc(/C=C/c2nc3ccccc3c(=O)n2-c2ccccc2[N+](=O)[O-])c2ccccc21,57
Cc1cc(=O)oc2cc(OCc3ccc(F)cc3)c(Cl)cc12,-2
CCOC(=O)/C=C(\C)Nc1cc(-c2ccc(Cl)cc2)[nH]n1,6
CCCCOc1ccc(C(=O)Nc2sc(C)c(CC)c2C(N)=O)cc1,70*
CCCC1=NN2C(=N)/C(=C/c3ccc(-c4ccc(Cl)cc4Cl)o3)C(=O)N=C2S1,10
COc1cccc(-n2c(/C=C/c3c(C)[nH]c4ccccc34)nc3ccccc3c2=O)c1,76*
Cc1ccc(N=C2NC(=O)/C(=C/c3ccc(F)cc3)S2)cc1Cl,-1
O=C1/C(=C/c2ccc(Cl)cc2)SC(=S)N1CCc1ccccc1,-11
Cn1/c(=N/N=C/C=C/c2ccco2)sc2ccccc21,114*
SMILES,DUSP3 inh
C(=N\Nc1ccccn1)/c1cccs1,-13
CCCCn1c(/N=C/c2ccc(C)cc2O)nc2ccccc21,-20
COc1ccc(C2CC(=O)C3=C(C2)Nc2ccccc2NC3c2ccc(OC)c(OC)c2)cc1 (centres undefined),7
COC(=O)C1=C(C)NC(=O)CC1c1ccc(F)c(Br)c1 (centres undefined),-13
COc1ccc(Br)cc1/C=C/C(=O)Nc1ccc(N2CCOCC2)cc1,-19
C=CCOc1ccc(Cl)cc1/C=C1/SC(=S)NC1=O,0
COc1ccc(C2=C/C(=C/c3ccc(I)o3)C(=O)O2)cc1,1
O=C(O)C(Cc1ccccc1)N1C(=O)/C(=C/c2ccc(F)cc2)SC1=S (centres undefined),-39
Nc1c(C(=O)NCc2cccnc2)sc(=S)n1-c1ccccc1,91*
CCCC1=NN2C(=N)/C(=C/c3ccc4c(c3)OCO4)C(=O)N=C2S1,105*
Cc1ccc(/C=C(/C#N)c2nc3ccc(C)cc3[nH]2)cc1,73
O=C(/C=C/c1ccco1)NC(=S)NCc1ccccc1,75*
CC(C)NC(=O)C1C(c2ccccc2)=C1c1ccccc1,120*
COc1ccccc1-c1cc(C(=O)O)c2ccccc2n1,11
COc1ccccc1OCCn1cc(/C=C2/SC(=S)N(Cc3ccccc3)C2=O)c2ccccc21,-2
C=CCc1cc(/C=C2\C(=O)NC(=S)N(c3cccc(Br)c3)C2=O)cc(OC)c1O,77*
CN(C)c1ccc(/C=N/NC(=O)c2ccco2)o1,-21
Cc1c(NC(=O)C(C)Sc2ccc(Cl)cc2)c(=O)n(-c2ccccc2)n1C (centres undefined),-13
COc1cc(OC)c(C2C(C(=O)OCC3CCCO3)=C(C)NC3=C2C(=O)CCC3)cc1OC (centres undefined),10
O=C(Nc1ccc(Br)cn1)c1ccc(Oc2ccccc2)cc1,98
CCN(CC)c1ccc(/C=C2/SC(=O)N(CNc3ccc(F)cc3)C2=O)cc1,-21
O=C(c1ccc([N+](=O)[O-])cc1)N1CCN(Cc2ccccc2Cl)CC1,96
CCOc1cc(C=C2C(=O)NC(=O)NC2=O)ccc1OCc1ccccc1,6
CCOC(=O)c1c(NC(=S)Nc2ccccc2)sc2c1CCCCC2,-7
CCOc1ccccc1NC(=O)c1c(NC(=O)c2ccccc2Br)sc2c1CCC(C)C2 (centres undefined),0
SMILES,DUSP3 inh
Cc1ccc(C(=O)Nc2cc(Cl)cc(Cl)c2)o1,-9
Cn1c(O)c(/C=C2/C=CC=N2)c(=O)n(-c2ccccc2)c1=S,69*
N#Cc1c(N)sc2c1CCCCCC2,18
CC(=O)NC1=NC(=O)/C(=C\c2ccc(-c3ccc(C(=O)O)cc3)o2)S1,7
COc1ccc(O)c(/C=N/n2cnnc2)c1,-3
COc1cc(/C=C2\SC(=Nc3ccc(C)c(Cl)c3)NC2=O)ccc1O,68*
C=CCN1C(=O)/C(=C\c2ccc(-c3ccc([N+](=O)[O-])cc3C)o2)C(=O)NC1=S,19
COC(=O)c1c(-c2ccc(OC)c(OC)c2)csc1N,-3
